Our source for the activity change, negative = inhibition and Gaussia minus Italica difference values is PubChem BioAssay AID1224904 (Broad Institute, 2016).

The nature of this test: inhibitors of DUX4-driven ZSCAN4 reporter expression, primary screen, 293T cells, Gaussia and Italica luciferase (AID 1224904).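 As to activity change, negative = inhibition: 0% = median of neutral control wells and -100% = median of positive control wells.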 The note with it: 293T-iDUX4 ZSCAN4-Gaussia luciferase reporter, 24 h, stronger effect = lower value, concentration not given here; for Gaussia minus Italica difference: measured here: selective DUX4 reporter inhibition.
Where [1] appears, read: measured here: Italica tet-on control reporter.

Where “and” joins values, the source holds several entries; their conditions need not be identical. Equal entries are not always repeated. In all, about 37,000 compounds went through this assay and about 290 (0.78%) were called active. About 10% were inconclusive and are not listed.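 The calls were made as follows: active = mean inhibition of at least 10% in the main channel, exceeding the control channel by a set limit; inconclusive = inhibition of 10% or more but channel gap under a set limit; inactive = mean inhibition below 10%.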 Shown is part of a subset that was picked to be rich in actives.

As for `O=C(C1CCCCC1)N1CC(=O)N2[C@H](CO)[C@@H](c3ccc(-c4ccccc4F)cc3)[C@@H]2C1`, the activity change, negative = inhibition was -8.07% (inactive) and the Gaussia minus Italica difference was determined as -6.47%. Also, the activity change, negative = inhibition under setting [1] was -1.6%.

Turning to `C[C@@H](NC(=O)[C@@H]1[C@@H](CO)[C@@H]2Cn3c(ccc(C4=CCCCC4)c3=O)[C@@H]2N1C)c1ccccc1`, the activity change, negative = inhibition was 3.54% (inactive) and the Gaussia minus Italica difference is 2.15%. Also, the activity change, negative = inhibition under setting [1] was 1.39%.

With `O=C(Nc1ccccc1)N1C[C@H]2[C@@H](c3ccccc31)[C@H](CO)N2Cc1ccc(F)cc1`, the activity change, negative = inhibition is -5.39% (inactive) and the Gaussia minus Italica difference is -5.35%. Moreover, the activity change, negative = inhibition under setting [1] is -0.0374%.

For `N#C[C@@H]1N[C@@H](CO)[C@@H]1c1ccc(C#Cc2ccccc2F)cc1`, the activity change, negative = inhibition is 0.819% (inactive) and the Gaussia minus Italica difference is 0.167%. Besides, the activity change, negative = inhibition under setting [1] was 0.652%.

As to `COCCN(C[C@H]1[C@@H](c2ccccc2)[C@H](CO)N1C(=O)C1CCC1)C(C)=O`, the activity change, negative = inhibition was -2.05% (inactive) and the Gaussia minus Italica difference was -7.51%. Besides, under setting [1], the activity change, negative = inhibition came to 5.46%.

As to `O=C(C[C@@H]1C[C@H]2c3cc(NC(=O)Nc4ccccc4F)ccc3O[C@H]2[C@@H](CO)O1)NCc1ccncc1`, the activity change, negative = inhibition was -1.77% (inactive) and the Gaussia minus Italica difference was -2.32%. Besides, the activity change, negative = inhibition under setting [1] was 0.554%.

Regarding `C[C@@H]1CN([C@@H](C)CO)C(=O)c2c(c3ccccc3n2C)-c2ccccc2CO[C@@H]1CN(C)S(=O)(=O)c1cccs1`, the activity change, negative = inhibition was 10.1% (inactive) and the Gaussia minus Italica difference was 5.19%. Also, the activity change, negative = inhibition under setting [1] amounted to 4.92%.

Regarding `COc1ccccc1-c1ccc2n(c1=O)C[C@@H]1[C@@H](CO)[C@H](C(=O)NCc3ccccc3Cl)N[C@H]21`, the activity change, negative = inhibition was -0.143% (inactive) and the Gaussia minus Italica difference is 7.37%. The activity change, negative = inhibition under setting [1] was -7.51%.

`COc1ccc(S(=O)(=O)N2CCCCN3[C@H](CO)[C@@H](c4ccc(C#CC(C)C)cc4)[C@H]3C2)cc1`: the activity change, negative = inhibition is -31.7% (active) and the Gaussia minus Italica difference was -28%. For the same molecule, the activity change, negative = inhibition under setting [1] is -3.69%.

On to `O=C(Cc1ccccc1)N1C[C@H]2[C@@H](c3ccccc31)[C@H](CO)N2C(=O)c1ccc(F)cc1`, for which the activity change, negative = inhibition is 0.616% (inactive) and the Gaussia minus Italica difference worked out at -2.21%. In addition, the activity change, negative = inhibition under setting [1] came out at 2.82%.

Consider `CO[C@@H](CN(C)C(=O)Nc1ccc(F)cc1)[C@H](C)CN(Cc1ccccc1Cl)[C@@H](C)CO`, for which the activity change, negative = inhibition was 1.39% (inactive) and the Gaussia minus Italica difference is 2.69%. Also, the activity change, negative = inhibition under setting [1] is -1.3%.

Take `C[C@@H]1CN([C@@H](C)CO)C(=O)c2c(c3ccccc3n2C)-c2ccccc2CO[C@H]1CN(C)Cc1cccc(C(=O)O)c1`: the activity change, negative = inhibition is -0.025% (inactive) and the Gaussia minus Italica difference is 8.28%. Besides, the activity change, negative = inhibition under setting [1] turned out to be -8.31%.

For the molecule `O=C(C1CCC1)N1C[C@@H]2N[C@H](C1)C2c1ccc(-c2cncnc2)cc1` (some centres not stated), the activity change, negative = inhibition was -25.8% (active) and the Gaussia minus Italica difference is -25.4%. Also, the activity change, negative = inhibition under setting [1] was -0.405%.

Regarding `C[C@H](CO)N1C[C@H](C)[C@@H](CN(C)Cc2ccc(C(F)(F)F)cc2)OCc2ccccc2-c2c(n(C)c3ccccc23)C1=O`, the activity change, negative = inhibition is -40.3% (active) and the Gaussia minus Italica difference was -29.3%. Further, the activity change, negative = inhibition under setting [1] was -11%.

For `C/C=C/c1ccc(C2[C@H]3CNC[C@@H]2N3C(=O)Nc2cc(F)ccc2F)cc1` (some centres not stated), the activity change, negative = inhibition was 15.1% (inactive) and 2.98% (inactive); the Gaussia minus Italica difference was 11.2% and 0.626%. The activity change, negative = inhibition under setting [1] is 3.89% and 2.36%.

For `C[C@@H]1CN([C@@H](C)CO)C(=O)c2c(c3ccccc3n2C)-c2ccccc2CO[C@@H]1CN(C)Cc1ccc2c(c1)OCCN2C`, the activity change, negative = inhibition is -2.06% (inactive) and the Gaussia minus Italica difference was -4.27%. For the same molecule, under setting [1], the activity change, negative = inhibition is 2.22%.

In the case of `O=C(C[C@@H]1CC[C@H]2[C@@H](COC[C@H](O)CN2C(=O)Nc2ccccc2)O1)NCCc1ccncc1`, the activity change, negative = inhibition was -0.33% (inactive) and the Gaussia minus Italica difference was -7.36%. Further, the activity change, negative = inhibition under setting [1] was 7.03%.

As to `COc1ccccc1CN1[C@@H]2CNC[C@H]1C2c1ccc(-c2cccc(C#N)c2)cc1` (some centres not stated), the activity change, negative = inhibition is 2.24% (inactive) and -7% (inactive); the Gaussia minus Italica difference is -5.67% and 6.5%. Besides, under setting [1], the activity change, negative = inhibition is 7.91% and -13.5%.

For the molecule `O=C(c1ccccc1F)N1C[C@@H]2[C@H](c3ccccc31)[C@H](CO)N2C(=O)C1CCCC1`, the activity change, negative = inhibition is 1.9% (inactive) and the Gaussia minus Italica difference is -1.83%. Under setting [1], the activity change, negative = inhibition worked out at 3.72%.

Turning to `CO[C@H]1CN(C)C(=O)c2ccc(NC(=O)c3cccc(F)c3)cc2OC[C@@H](C)N(C(C)=O)C[C@@H]1C`, the activity change, negative = inhibition is 1.79% (inactive) and the Gaussia minus Italica difference stood at -0.333%. Besides, under setting [1], the activity change, negative = inhibition turned out to be 2.12%.

`O=C(Nc1cccc(F)c1)N1CCCCN2[C@H](CO)[C@H](c3ccc(C#CC4CC4)cc3)[C@@H]2C1`: the activity change, negative = inhibition was -32.4% (active) and the Gaussia minus Italica difference is -37.5%. Besides, the activity change, negative = inhibition under setting [1] is 5.1%.

Turning to `N#C[C@@H]1[C@@H](c2ccc(-c3ccccc3F)cc2)[C@@H](CO)N1C(=O)C1CC1`, the activity change, negative = inhibition was -3.2% (inactive) and the Gaussia minus Italica difference was -2.29%. The activity change, negative = inhibition under setting [1] came to -0.917%.

Take `C[C@@H](O)C#Cc1ccc([C@@H]2[C@H]3CN(S(=O)(=O)c4ccccc4)CCCCN3[C@H]2CO)cc1`: the activity change, negative = inhibition was 25.7% (inactive) and the Gaussia minus Italica difference amounted to 12.9%. For the same molecule, the activity change, negative = inhibition under setting [1] was determined as 12.9%.

With `COCC(=O)Nc1ccc2c(c1)C(=O)N(C)[C@@H]1CC[C@H](CC(=O)NCCc3ccccc3)O[C@@H]1CO2`, the activity change, negative = inhibition is 0.635% (inactive) and the Gaussia minus Italica difference was found to be -4.5%. Moreover, under setting [1], the activity change, negative = inhibition worked out at 5.13%.

Turning to `CCC(=O)N1[C@H](C(=O)NCc2ccc(F)cc2)[C@@H](CO)[C@@H]2Cn3c(ccc(C4=CCCCC4)c3=O)[C@@H]21`, the activity change, negative = inhibition was 2.81% (inactive) and the Gaussia minus Italica difference was 8.61%. For the same molecule, the activity change, negative = inhibition under setting [1] was determined as -5.8%.

With `C[C@@H]1CN([C@@H](C)CO)C(=O)c2c(c3ccccc3n2C)-c2ccccc2CO[C@H]1CN(C)S(=O)(=O)c1cccs1`, the activity change, negative = inhibition is -5.46% (inactive) and the Gaussia minus Italica difference worked out at -4.37%. In addition, the activity change, negative = inhibition under setting [1] was -1.09%.

For `CNC(=O)C[C@@H]1CC[C@H]2[C@H](COc3ccc(NC(=O)C4CC4)cc3C(=O)N2C)O1`, the activity change, negative = inhibition was 2.13% (inactive) and the Gaussia minus Italica difference is 2.15%. The activity change, negative = inhibition under setting [1] was -0.014%.

Consider `O=C1CCC(=O)N[C@H](c2ccccc2)C/C=C\CCN1`, for which the activity change, negative = inhibition was -2.86% (inactive) and the Gaussia minus Italica difference was 0.183%. Moreover, the activity change, negative = inhibition under setting [1] amounted to -3.05%.

With `COc1ccccc1S(=O)(=O)N1CC[C@H]2[C@@H](CO)N(C)c3ccc(C#Cc4ccccc4)cc3[C@H]21`, the activity change, negative = inhibition was 8.89% (inactive) and the Gaussia minus Italica difference amounted to -4.03%. The activity change, negative = inhibition under setting [1] was 12.9%.
